Screening results: PubChem, Sanford-Burnham Center for Chemical Genomics
CYP2C19 inhib = human CYP2C19 inhibition. inhibition, % at 5 µM. actives 21% (n = 96,000). P33261. CYP2C19 Supersomes, luciferin-H EGE luminescence, 30 min. AID 778;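 active means CYP2C19 inhibition above a set limit at 5 µM in the primary screen, cut at about 50% in these data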;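 further: plate controls were negative control wells for no effect and 2.5 mM tranylcypromine positive control for full effect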
CYP2C9 act = increases human cytochrome P450 2C9 activity. P11712. actives 1.4% (n = 96,000). recombinant CYP2C9, luciferin-H conversion, luminescence; stronger effect = higher value; factor 1 = untreated enzyme, 0 = blocked. activation factor at 5 µM;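 active means activation factor of 2 or more for CYP2C9 at a 5 µM dose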;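 further: 0 = sulfaphenazole-blocked wells and 1 = vehicle-only wells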
CYP2C9 inh = inhibitors of human CYP2C9; P11712; CYP2C9 Supersomes, luciferin-H conversion, luminescence; inhibition, % at 5 µM; actives 20% (n = 96,000); AID 777;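 active means blocking of liver enzyme CYP2C9 beyond about 50% at 5 µM, limit read from the data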
PLAP activator = human PLAP activation; actives 1.2% (n = 96,000); AID 696; activation fold at 20 µM; purified PLAP enzyme, luminescent substrate read-out; stronger effect = higher value; in the data active means activation fold above about 2
Target sequence (P05187 whole entry, looked up): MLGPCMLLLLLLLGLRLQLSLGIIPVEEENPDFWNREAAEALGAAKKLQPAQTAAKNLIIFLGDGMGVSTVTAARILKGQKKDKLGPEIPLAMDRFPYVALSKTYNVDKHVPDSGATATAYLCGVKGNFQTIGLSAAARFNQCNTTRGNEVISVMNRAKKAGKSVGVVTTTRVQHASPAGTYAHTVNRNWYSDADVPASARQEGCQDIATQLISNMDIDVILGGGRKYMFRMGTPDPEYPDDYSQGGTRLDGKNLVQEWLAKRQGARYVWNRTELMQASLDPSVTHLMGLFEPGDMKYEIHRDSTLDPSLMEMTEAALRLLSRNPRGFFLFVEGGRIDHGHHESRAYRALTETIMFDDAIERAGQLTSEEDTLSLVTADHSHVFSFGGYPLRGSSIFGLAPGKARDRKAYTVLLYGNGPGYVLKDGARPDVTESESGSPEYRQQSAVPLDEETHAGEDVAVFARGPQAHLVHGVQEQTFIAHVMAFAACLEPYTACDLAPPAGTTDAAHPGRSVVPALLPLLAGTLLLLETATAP
CYP2C19 activ = activators of human cytochrome P450 2C19; 96,000 tested, under 10 active; P33261; activation factor at 5 µM; recombinant CYP2C19, luciferin-H EGE luminescence; stronger effect = higher value; 0 = fully inhibited enzyme, 1 = untreated enzyme;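 active means activation factor of at least 2 at 5 µM in the primary screen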;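 further: 0 = wells with 2.5 mM tranylcypromine and 1 = vehicle-only wells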
Starred values were filed as active, the others as inactive. Rows were chosen to be rich in hits. Some 31% of all compounds tested hit in one or more screens of this group.

SMILES | CYP2C19 inhib | CYP2C9 act | CYP2C9 inh | PLAP activator | CYP2C19 activ
C=CCCC(=O)Nc1nc(C)c(-c2csc(Nc3cc(Cl)ccc3OC)n2)s1 | 15.1 | 0.7 | 32.5 | 1.1 | 0.8
CCN(CCC(=O)Nc1cc(OC)cc(OC)c1)Cc1ccccc1 | 23.3 | 0.9 | 9.3 | 1.4 | 0.8
O=C(NCc1ccoc1)c1ccc(NC(=O)c2ccccc2Cl)cc1 | 5.7 | 0.9 | 13.8 | 0.7 | 0.9
COc1ccc(-c2csc(N3CCC(C(N)=O)(N4CCCCC4)CC3)n2)cc1 | -16.3 | 0.8 | 15.3 | 1.2 | 1.2
COc1ccc(Nc2sc(C(=O)c3ccc(Cl)cc3)c(N)c2C(=O)Nc2ccccc2OC)cc1 | 39.4 | 0.2 | 76.5* | 1.5 | 0.6
S=C1SCN(Cc2ccccn2)CN1Cc1ccco1 | 19.6 | 0.9 | 12.8 | 1 | 0.8
Cc1cnc(NC(=O)CSc2nc3ccccc3s2)s1 | 23.7 | 1 | 0.7 | 1.2 | 0.8
O=C(CSc1cc(Cl)ccc1Cl)NCC1CCCO1 (stereo unspecified) | 73.9* | 3.2* | -215.7 | 1.1 | 0.3
CSCCc1nc(SCC(=O)Nc2nnc(C)s2)[nH]c1C | -4.2 | 1 | 0.9 | 0.9 | 1
CC(NC(=O)c1cccc(F)c1)C(c1cccs1)N1CCN(C)CC1 (stereo unspecified) | 9.3 | 0.9 | 6.4 | 1.1 | 0.9
CCOC(=O)C1CCCN(S(=O)(=O)c2ccc(OC)c3ccccc23)C1 (stereo unspecified) | 98.3* | 0.8 | 20.8 | 1.8 | 0
Cc1cc(C)c(S(=O)(=O)c2ccccc2C)c(Oc2ccccc2)n1 | 68.6* | 0.4 | 55.6* | 1.3 | 0.3
CCOC(=O)C1CCN(Cc2nc3ccc(Cl)cc3n2CCO)CC1 | 26.0 | 0.9 | 5.6 | 1.1 | 0.7
CNc1c([N+](=O)[O-])cnn1-c1ccc(Cl)cc1Cl | 52.8* | 0.7 | 33.7 | 1.1 | 0.5
Cc1cc(Cl)ccc1OCC(=O)Nn1c(C)ccc1C | 93.9* | 0.6 | 40.7 | 1.4 | 0.1
CCC1=Nc2ccccc2NC2=C1C(=O)CCC2 | 62.9* | 1.3 | -27.0 | 1.6 | 0.4
COc1ccc(CCNC(=O)CN(c2ccccc2OC)S(C)(=O)=O)cc1OC | 39.9 | 0.6 | 42.4 | 1.1 | 0.6
O=C(NC1CCCCCC1)c1ccc(CN2CCOCC2)cc1 | 5.5 | 0.9 | 11.6 | 0.9 | 0.9
CCOc1ccc(C(=O)Nn2cnnc2)cc1 | 73.7* | 0.2 | 76.2* | 1 | 0.3
Cc1ccc(-c2nnc(-c3ccc(NC(=O)Cc4cccs4)cc3)o2)cc1 | 53.0* | 0.2 | 83.5* | 1.1 | 0.5
COc1ccccc1C1CC(c2ccccc2)Nc2ncnn21 (stereo unspecified) | 87.2* | 0.6 | 37.3 | 1.2 | 0.1
Cc1c(C#N)c2ccccc2n1CC(=O)NCCc1c[nH]c2ccccc12 | 41.1 | 0.6 | 42.1 | 0.8 | 0.6
Fc1ccccc1COc1ccc(Br)cc1CNCc1ccncc1 | 98.7* | 0.2 | 84.5* | 1.7 | 0
O=S(=O)(NCc1ccccc1Br)c1cccs1 | 38.1 | 1.2 | -24.0 | 1 | 0.6
CCc1nc(SCC(=O)Nc2ccccc2C(=O)OC)n[nH]1 | 36.1 | 1.6 | -58.7 | 2* | 0.6
SMILES | CYP2C19 inhib | CYP2C9 act | CYP2C9 inh | PLAP activator | CYP2C19 activ
O=C(CN1CCOCC1)c1c[nH]c2ccccc12 | 11.7 | 0.9 | 9.8 | 0.9 | 0.9
O=C(CNC1=NCCC1)c1ccc2c(c1)OCCO2 | -2.8 | 1 | 1.9 | 0.9 | 1
CCOc1ccccc1OCC(=O)NCc1ccco1 | 65.3* | 1.1 | -6.8 | 1.4 | 0.3
O=C(NCc1ccccc1)c1cccc(OCC(=O)N2CCN(C(=O)c3ccco3)CC2)c1 | 17.7 | 0.8 | 19.1 | 1.1 | 0.8
Cn1nnnc1SCC(=O)N1c2ccccc2Sc2ccc(Cl)cc21 | 74.7* | 0.6 | 35.6 | 0.9 | 0.3
CC(/C=C\c1cccnc1)=C/C(=O)O | -3.7 | 0.9 | 5.6 | 1.1 | 1
O=C(COc1ccccc1)NCc1ccccc1 | 73.7* | 0.9 | 8.6 | 0.9 | 0.3
C=CCSc1nnc(-c2ccccc2NC(=O)CC)c(=O)[nH]1 | -5.1 | 0.5 | 51.6* | 0.9 | 1.1
Nc1c(S(=O)(=O)c2ccccc2)c2nc3ccccc3nc2n1/N=C/c1cccc(O)c1 | 10.0 | 0.7 | 30.6 | 1.2 | 0.9
